# Molecular target: GABARAPL2, P60520
# Assay: median log2 fold change of GCK-ALFA target abundance (FLAG IP / Myc IP barcode read proportion) (log2 ratio); each designed protein is fused to an ALFA-tag nanobody in HEK293 cells to bring the named protein to FLAG-tagged glucokinase (GCK); Myc marks an untargeted standard; higher = target protein stabilised (more abundant)
# Details: target protein: 3xFLAG-MCP-GCK-ALFA reporter; HEK293 landing pad (RPLP)
# How it was run: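 Binders fused to an ALFA nanobody were recombined as a library into HEK293 landing-pad cells, which were induced with 2 μg mL^−1 doxycycline and then transfected to express a FLAG-tagged target and a Myc-tagged standard. After 48 h, circular RNA barcodes recovered by anti-FLAG and anti-Myc immunoprecipitation of lysates were reverse transcribed, amplified and sequenced. Each binder's target abundance is the median log2 ratio of FLAG to Myc barcode read proportions, from barcodes present at ≥10^−7 in both replicates, binders carrying ≥3 barcodes per replicate, a 10^−6 pseudocount and pooled replicates.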
# Chain of GABARAPL2, P60520 (P60520 whole entry, the tested form may be a part): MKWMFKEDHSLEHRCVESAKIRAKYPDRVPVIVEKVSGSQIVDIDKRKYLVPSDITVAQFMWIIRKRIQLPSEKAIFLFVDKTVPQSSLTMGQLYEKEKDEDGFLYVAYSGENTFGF
row,Binder,median log2 fold change
1,GBRAPL2_83_7413 (protein) MTVRLALELTVTLEGDEEEKEALLDMMVETADELRKLGAAAVVAIEEEDGVLTIVLDVLVVGNKEQVEKVKKKLEEAAKEIKEKFPNAKVEVKVLEEEEL,-0.417
2,GBRAPL2_63_7400 (protein) SAAKKALEALLEHAILDLETAERLEKALEEETDEEKLYEALVEAILDLNPEATREQAEEIADLLIELAKQSEAALKAAVRALSTVPLEEALAFLRAAVAA,-0.0605
3,GBRAPL2_63_7394 (protein) SAARKVLEALLEHAIIDLETAERLEKALEEAKSEEELRKTLVEALLDMIPELTEEEAEELADMLIELAKKSEELLKEAILALQTLSKEEALAKLKALVAE,0.071
4,GBRAPL2_83_7411 (protein) MKIELDVELTVVIKGDEEEVEKIEDMMVETARELRKLGAAAVVATKEEDGVYTFVLDVLYVGDEEGAKKVIELLKESAEKIKKEFPEAKVTVKVVEKKVL,-0.364
5,GBRAPL2_83_7414 (protein) TTIELDLLLEVKLKGDEEEKEELLDLMVEAADRLRELGASAAVAIKEENGVLEVEVHVIAVGDEELVKKVEEKLKEAAEEIKKKFPKAEVKVEVLERKEL,0.119
6,GBRAPL2_63_7396 (protein) MIAKKVLEILLREAILDLETAEELEKALEEEKTEEELRKALVKAILDLNPDLTEEEAEEIVELLLELAKKSEELARKAVRALSTLDNEEAFAFIKKLVAE,0.0814
7,GBRAPL2_63_7397 (protein) MTAKKVLEIILREAILDLETAEKLEEALKNEKTEEALREALVEAILDMRPDLTEEEAEEIVDLLLELQKKSEELAREGVRALSTLDNEEALAYLKELVAK,0.0233
8,GBRAPL2_63_7398 (protein) MLAKKVLEALLENAILPLDLAEELEKALETLKTEEELRETLVKAILELNPELTEEEAEEIVDLLIELAKKSEELLKEGVRALSTLDNETAKEYLKKLVAE,0.0619
9,GBRAPL2_63_7395 (protein) SAAARVLRALLEHAIVDLETAERIEEALATEKSAEALRETLVAALLDMIPELTEEEARELAAALEALARRSPELLREALRALQTLSLEEARARLAALLAA,0.00583
10,GBRAPL2_63_7399 (protein) SAAKKALEALLEHAILDLDTAERLDKALENEKDEEKLRKALVEAILDINPEATEEEAERMADLLLELAKKSEAALKEAVRALSTMDLPEALAFLEALVAA,-0.0717
11,GBRAPL2_93_7422 (protein) MKVKVTIIRLVNGEVVEEEEREVTVEEAKKLIEELLKEAVANGERVIIEIYDKDTGWTFGDYVENEEQAEKALKRAKEILDDLEKEGKEVEITITIEKKT,0.15
12,GBRAPL2_83_7416 (protein) MKKRVLITHEIEVKSEKVTKEEALDLAGDVAERLREKGIAAVVSVEEEDGVILVEIEALLEDSEEKIKIVEEEVEKLVKRLEELGAEVKLKTEREEEIVP,0.184
13,GBRAPL2_64_7409 (protein) PKVHLAIAYEVEEREEDGKKVLVLDATVYVIKDGEITELEAKVVAEQLSETTWLVKLELKKPDGSVIKREEVVEAPWEDVETEMLELVDEAAREAVEEEE,-0.0236
14,GBRAPL2_83_7418 (protein) VKTIRVITYDIEIKSENITEEEALDMAGDVAEELRKKGVKTVVGVEEENGVVHVTLEAIHEDDEELRKLIDEEVEKLVKELEAKGAEVKVKVEEELEEIE,0.388
15,GBRAPL2_63_7401 (protein) SSVEKVLKTLLEYAVLDLDTAEKIDKALENNESDEELFKTLVEAIKDIRPDLTEEEAEEIAKLLIELAKKSEELLKEAVRKLDTMENEEFIKYLKELVEK,0.131
16,GBRAPL2_85_7419 (protein) MEKVTIVARSLAEAVDMAVDVVEALEPEGEIEVDLIVLVPSSELEAALAALPAAAAELKARLQELARRHPGLVVRAEVEIFDSDTREFHPDVRRFTVRDE,0.0842

row,Binder,median log2 fold change
1,GBRAPL2_63_7407 (protein) MTVRKVLEALLEHAILDLDTAERLEEALENETDEEELFETLVEAILDIRPELTPEEAREVAEKLVELAKQSEELLKEAVRALTTLSKEEFLAYLDELVAK,0.0216
2,GBRAPL2_54_7390 (protein) LVEVELILIVSGELPEEEIERIEELLKEKTEELLKKHSDKIEKILRFEREREDGVVLISVELLVKEEYKEEVIDELIKIAEEIREESGVEIKSVIAESSD,-0.0228
3,GBRAPL2_63_7391 (protein) SLADKTAALLSRLGAVPLELAEAWEAAAAALTDVAAFAEAAAAAAAAINPRIDAERQAILEEAIRRALTEDDPLAVEIVSAIINNEPDEEIRALWKKLLA,0.206
4,GBRAPL2_63_7393 (protein) STWARVLRLILEHATIDLETAERLEAALESNASDEELFATLVEALQDIRPELTPEQARDIAAKLARLAERSEALAAEAVRRLDTMSLEEFLAHLDALVAA,0.216
5,GBRAPL2_63_7402 (protein) SAVERVLRTLLEHAVLDLDTAERLEKALESNLSDEELFKTLVEAIKDINPELTEEEAERVARLLIALAEQSEALLVEAVRQLSTLENEEFLALLEALVAA,0.0388
6,GBRAPL2_63_7392 (protein) SLLDKVLKLLSRLGPVPLDLAERFEELAEELSDEEELAKAIAEAVQEDNPHIDEERRKILEEAILKALTEDSEIAIKIASAIINGAPMEEIEKLLEELKK,0.0699
7,GBRAPL2_63_7406 (protein) SAVRRVLEALLRHAILDLDTAELLDEALETETDEEALYETLVEAILRIRPELTPEEAREVADKLIALAEQSEALLAEAVRDLTTLSKEEFLARLDALVAE,-0.0969
8,GBRAPL2_83_7415 (protein) VERTVLITTEITVRHPDLTEEEALDLAGDVAARLREHGVKTVVGVEERDGVVHIVLESLTPDDPALRAAIDEEVDALVAELRARGAEVEVRREEEVVDVP,-0.00519
9,GBRAPL2_63_7405 (protein) MTAKKVLEALLRHAILPLDTAERLDEALENEEDEEKLRETLVEAILDIRPELTPEEAEYVAEKLLALAEQSEERLAEAVRALTTLSKEEFLARLDELVAE,-0.247
10,GBRAPL2_85_7420 (protein) MEKITIVARTLEEAVEMAVDVVEALDPKGEIEVELIVLVPSSELEKAIAELPKAAEELKKKFQELAKKHPGLKINAEIEIFDSDTREFHPDVKKFTVEDK,0.19
11,GBRAPL2_64_7408 (protein) AKVHLAIAYEFKESTENGKKVLKLEATVYVIEDGEITELEAEVTATQLSETTWEVKLVLRQPDGSVLERTEVVTVPYEDVETEMLDLILEAAREAVAARR,0.118
12,GBRAPL2_63_7404 (protein) SSAEKVLKTLLEYATLDLDTAERLEEALESNASEEELREALVEAIKDIRPDLTEEEAERVADLLIELAKQSEELLKEAVRDLDTLENDEFLKRLEELVAA,0.0151
13,GBRAPL2_83_7417 (protein) VKKLKVITHDIEIKSENITEEEALDMAGDVAAELRKHGIKTVVGVERENGVVKVELESIMEDNEEKEKLVHEEVEKLVEELKKKGAEVKVETEEEIVEVE,0.0338
14,GBRAPL2_83_7410 (protein) MEVLLELELTVTYKGNEEDKEKILDMLLEAQDKLRELGATAVVAEKLENGVYTFSLYAIYRGPREGAEKVRKTLEEFAEKIKKEFPEAKVEVKVLEEREL,-0.0517
15,GBRAPL2_85_7421 (protein) TEKVTIVAHTLEEVVDMSVDVLEALEPKGTVEIEGIVAVPSSELEKALKELPKAAEELKKRLEELAKKRPGLTINAEIRIFNLDTKEFHPKVEKFTVKNE,0.266
16,GBRAPL2_63_7403 (protein) SEVEKVLKAILEYATLDLDTAERIDKALESNLSEEELFEVLVETIKDINPELTDEEAEKIAELLIELAKQSEEKLKEAVRKLQTMENEEFIAYLEELVKE,-0.012

# Reference: the supplement of paper PMC12632987
